According to PubChem BioAssay AID2806 (Sanford-Burnham Center for Chemical Genomics, 2010):
In all, about 330,000 compounds went through this assay and about 660 (0.2%) were called active. For the sample, actives were picked, then their nearest neighbours and some compounds at random. A number with no mark means an inactive call.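 The calls were made as follows: active = inhibition of at least 40% at 10 µM in the primary screen; inactive = the rest.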

system: intestinal alkaline phosphatase [Mus musculus]; assay: inhibitors of mouse IAP, primary screen, biochemical, luminescence, uHTS (AID 2806); conditions: purified mouse IAP, CDP-Star luminescence, 30 min; at 10 µM; stronger effect = higher value;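 also: plate controls were DMSO with enzyme for no effect and no enzyme wells for full effect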

Compound	inhibition
O=C1NC(=O)N(c2ccccc2)C(=O)/C1=C/c1ccc([N+](=O)[O-])s1	26.5%
COc1cccc(N2C(=O)NC(=O)/C(=C\c3ccc([N+](=O)[O-])s3)C2=O)c1	34.9%
COc1ccc2c(c1)[C@]13CCCCC1C(C2)N(C)CC3 (stereo not given in full)	0.8%
CSc1ccc(C(=O)C2CCCN(Cc3ccn[nH]3)C2)cc1 (stereo not given)	-3.6%
O=C1NC(=O)N(CCc2ccc(F)cc2)C(=O)/C1=C/C=C/c1ccccc1	1.6%
O=Cc1cn(Cc2ccc(F)cc2Cl)c2ccccc12	-2%
CC1CCCCN1Cc1cccnc1 (stereo not given)	0.7%
O=C1NC(=O)N(Cc2ccco2)C(=O)/C1=C\c1ccc(-c2ccc(F)cc2)o1	64.1% (active)
Cc1cc(C(=O)OCC(=O)Nc2c(F)cccc2F)c(C)n1C1CC1	7.2%
CNCC(O)c1cc(F)c(OCc2ccccc2)c(OCc2ccccc2)c1F (stereo not given)	5.2%
Oc1ccc2c3c1OC1[C@H](O)CC[C@@]4(O)[C@@H](C2)N(CC2CC2)CC[C@]314 (stereo not given in full)	1.2%
COC(=O)C1=C(c2cc3ccccc3s2)C[C@@H]2CC[C@H]1N2C(=O)NCc1cccc2ccccc12	1%
O=C(O)COc1ccccc1/C=C1\C(=O)NC(=O)N(CCC2=CCCCC2)C1=O	0.6%
O=C1NC(=O)N(Cc2ccco2)C(=O)/C1=C\c1cccn1CCOc1ccccc1	40.7% (active)
COc1ccc(N2C(=O)/C(=C/c3ccco3)C(=O)NC2=S)cc1	42.1% (active)
